target: Macrophage-stimulating protein receptor (Homo sapiens) (UniProt Q04912); conditions: at 10 µM
Sequence (Q04912 25-304 limits assumed): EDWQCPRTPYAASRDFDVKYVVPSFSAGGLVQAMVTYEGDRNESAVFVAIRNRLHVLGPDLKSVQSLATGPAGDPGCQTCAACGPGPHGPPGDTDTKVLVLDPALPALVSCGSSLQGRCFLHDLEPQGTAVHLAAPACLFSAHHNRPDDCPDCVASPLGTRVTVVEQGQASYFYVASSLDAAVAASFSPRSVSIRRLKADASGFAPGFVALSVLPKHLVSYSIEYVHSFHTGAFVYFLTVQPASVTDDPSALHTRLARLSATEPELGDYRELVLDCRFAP
Sequence (Q04912 310-1400 limits assumed): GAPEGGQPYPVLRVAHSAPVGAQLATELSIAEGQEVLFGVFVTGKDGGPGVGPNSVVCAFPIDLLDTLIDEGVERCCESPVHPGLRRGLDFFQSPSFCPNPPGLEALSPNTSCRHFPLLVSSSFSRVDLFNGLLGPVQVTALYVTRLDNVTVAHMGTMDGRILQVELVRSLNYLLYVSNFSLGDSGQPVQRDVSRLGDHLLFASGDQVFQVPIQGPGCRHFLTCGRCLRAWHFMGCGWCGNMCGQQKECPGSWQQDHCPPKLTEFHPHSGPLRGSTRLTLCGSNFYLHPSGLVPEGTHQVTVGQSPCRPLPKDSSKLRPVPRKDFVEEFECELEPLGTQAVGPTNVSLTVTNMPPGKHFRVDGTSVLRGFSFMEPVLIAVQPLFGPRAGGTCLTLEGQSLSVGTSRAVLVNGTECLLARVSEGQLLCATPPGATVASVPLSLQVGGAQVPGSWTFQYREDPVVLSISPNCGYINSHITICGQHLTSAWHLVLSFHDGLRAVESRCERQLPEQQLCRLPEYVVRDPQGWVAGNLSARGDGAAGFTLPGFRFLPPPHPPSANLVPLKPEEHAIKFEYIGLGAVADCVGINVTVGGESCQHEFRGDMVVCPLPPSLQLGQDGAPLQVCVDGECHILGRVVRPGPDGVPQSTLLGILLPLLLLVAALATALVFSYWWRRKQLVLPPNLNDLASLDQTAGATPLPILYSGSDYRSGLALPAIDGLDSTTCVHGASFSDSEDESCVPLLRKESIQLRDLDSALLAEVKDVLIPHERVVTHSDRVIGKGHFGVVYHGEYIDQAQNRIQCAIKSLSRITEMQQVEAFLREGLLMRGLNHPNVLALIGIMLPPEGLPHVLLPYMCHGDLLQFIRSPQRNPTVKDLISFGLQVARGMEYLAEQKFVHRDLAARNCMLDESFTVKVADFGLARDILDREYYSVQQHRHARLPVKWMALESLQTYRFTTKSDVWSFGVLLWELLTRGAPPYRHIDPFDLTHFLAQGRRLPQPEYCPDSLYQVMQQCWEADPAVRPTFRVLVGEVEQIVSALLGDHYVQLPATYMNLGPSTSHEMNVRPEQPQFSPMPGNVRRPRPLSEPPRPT

Row | SMILES | residual activity [%]
1 | c1cc(-c2cnn3cc(-c4ccc(OCCN5CCCCC5)cc4)cnc23)ccn1 | 83
2 | COc1cc(OC)c(/C=C2\C(=O)Nc3ccccc32)c(OC)c1 | 72
3 | CCn1cnc2c(Nc3cccc(Cl)c3)nc(N[C@@H]3CCCC[C@@H]3N)nc21 | 77
4 | COC(=O)[C@@]1(O)C[C@H]2O[C@]1(C)n1c3ccccc3c3c4c(c5c6ccccc6n2c5c31)C(=O)NC4 | 3
5 | COc1ccc2c(c1)/C(=C/c1cnc[nH]1)C(=O)N2 | 65
6 | O=C1Nc2ccc3ncsc3c2/C1=C/c1c[nH]cn1 | 11
7 | C[S+]([O-])c1ccc(-c2nc(-c3ccc(F)cc3)c(-c3ccncc3)[nH]2)cc1 (stereo not drawn) | 109
8 | O=[N+]([O-])/C=C/c1ccc2c(c1)OCO2 | 93
9 | COc1ccc2c(c[n+](C)c3c4cc5c(cc4ccc23)OCO5)c1OC | 75
10 | N/C(=N\[N+](=O)[O-])N/N=C\c1ccc(-c2cccc([N+](=O)[O-])c2)o1 | 63
11 | COc1cc2ncnc(Nc3ccc(OCc4ccccc4)cc3)c2cc1OC | 80
12 | O=c1[nH]c2ccccc2n1C1CCN(Cc2ccc(-c3nc4cc5[nH]cnc5cc4nc3-c3ccccc3)cc2)CC1 | 79
13 | CC(C)[C@H](CO)Nc1nc(Nc2cccc(Cl)c2)c2ncn(C(C)C)c2n1 | 86

target: Proto-oncogene tyrosine-protein kinase ROS (Homo sapiens) (UniProt P08922); conditions: at 1 µM
Sequence (P08922 whole entry): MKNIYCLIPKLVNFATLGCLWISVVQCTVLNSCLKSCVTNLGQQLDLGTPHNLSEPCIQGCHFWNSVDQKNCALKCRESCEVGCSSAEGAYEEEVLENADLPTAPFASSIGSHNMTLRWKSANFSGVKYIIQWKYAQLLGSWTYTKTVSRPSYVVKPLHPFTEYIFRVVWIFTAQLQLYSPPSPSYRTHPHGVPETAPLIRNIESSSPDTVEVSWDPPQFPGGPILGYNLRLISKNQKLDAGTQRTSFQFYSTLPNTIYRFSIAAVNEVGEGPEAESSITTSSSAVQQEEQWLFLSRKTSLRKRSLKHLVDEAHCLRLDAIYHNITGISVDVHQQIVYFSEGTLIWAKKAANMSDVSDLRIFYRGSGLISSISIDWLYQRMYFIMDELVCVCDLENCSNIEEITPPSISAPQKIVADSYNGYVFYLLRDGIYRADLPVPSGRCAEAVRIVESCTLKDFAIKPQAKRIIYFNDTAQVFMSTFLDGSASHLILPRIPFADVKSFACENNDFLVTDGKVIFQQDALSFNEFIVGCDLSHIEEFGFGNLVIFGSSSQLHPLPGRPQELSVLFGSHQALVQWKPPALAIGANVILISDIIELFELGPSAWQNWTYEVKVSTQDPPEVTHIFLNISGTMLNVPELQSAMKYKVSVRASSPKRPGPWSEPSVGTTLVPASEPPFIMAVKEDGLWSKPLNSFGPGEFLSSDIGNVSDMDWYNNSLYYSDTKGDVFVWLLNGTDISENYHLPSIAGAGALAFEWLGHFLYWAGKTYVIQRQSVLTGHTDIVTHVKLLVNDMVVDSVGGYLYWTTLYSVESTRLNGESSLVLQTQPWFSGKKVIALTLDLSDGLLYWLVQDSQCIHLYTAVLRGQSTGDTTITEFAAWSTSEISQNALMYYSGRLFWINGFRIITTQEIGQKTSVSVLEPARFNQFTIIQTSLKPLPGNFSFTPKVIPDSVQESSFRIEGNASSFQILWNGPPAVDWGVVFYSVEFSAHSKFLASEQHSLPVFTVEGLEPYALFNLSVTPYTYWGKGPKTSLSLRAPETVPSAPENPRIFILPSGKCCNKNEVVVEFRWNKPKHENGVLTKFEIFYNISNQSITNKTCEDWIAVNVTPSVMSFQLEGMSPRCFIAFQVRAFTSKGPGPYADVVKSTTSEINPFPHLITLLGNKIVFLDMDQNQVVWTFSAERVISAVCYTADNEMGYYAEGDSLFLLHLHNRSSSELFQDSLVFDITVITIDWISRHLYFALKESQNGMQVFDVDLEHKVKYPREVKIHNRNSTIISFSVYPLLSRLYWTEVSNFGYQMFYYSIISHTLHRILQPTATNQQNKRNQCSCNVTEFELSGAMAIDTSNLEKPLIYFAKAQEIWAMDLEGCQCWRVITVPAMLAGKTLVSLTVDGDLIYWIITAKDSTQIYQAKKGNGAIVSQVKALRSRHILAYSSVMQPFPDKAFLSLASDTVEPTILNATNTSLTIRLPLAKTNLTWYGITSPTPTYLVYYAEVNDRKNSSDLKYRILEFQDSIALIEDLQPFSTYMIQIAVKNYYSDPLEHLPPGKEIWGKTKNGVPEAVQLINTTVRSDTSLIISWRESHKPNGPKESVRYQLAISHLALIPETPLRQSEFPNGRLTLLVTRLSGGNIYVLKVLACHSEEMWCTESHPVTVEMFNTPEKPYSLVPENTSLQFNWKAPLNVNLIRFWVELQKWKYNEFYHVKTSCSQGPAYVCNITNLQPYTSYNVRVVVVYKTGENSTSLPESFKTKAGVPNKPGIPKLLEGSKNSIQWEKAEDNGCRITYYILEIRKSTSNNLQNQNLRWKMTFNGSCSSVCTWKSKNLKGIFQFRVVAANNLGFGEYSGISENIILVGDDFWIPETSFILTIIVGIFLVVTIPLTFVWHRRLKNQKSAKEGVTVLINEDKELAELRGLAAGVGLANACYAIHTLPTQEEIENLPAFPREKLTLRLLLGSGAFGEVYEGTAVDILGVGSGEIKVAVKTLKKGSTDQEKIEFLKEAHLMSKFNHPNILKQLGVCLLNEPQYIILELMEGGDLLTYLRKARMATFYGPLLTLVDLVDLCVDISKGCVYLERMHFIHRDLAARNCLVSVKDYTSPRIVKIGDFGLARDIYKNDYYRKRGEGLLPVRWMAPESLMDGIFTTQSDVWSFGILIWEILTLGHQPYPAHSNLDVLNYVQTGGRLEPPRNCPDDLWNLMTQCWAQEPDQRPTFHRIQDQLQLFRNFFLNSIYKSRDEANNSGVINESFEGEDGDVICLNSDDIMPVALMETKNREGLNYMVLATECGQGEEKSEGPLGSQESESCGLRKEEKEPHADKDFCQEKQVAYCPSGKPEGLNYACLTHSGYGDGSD

Row | SMILES | residual activity [%]
14 | COc1cc(OC)c(/C=C2\C(=O)Nc3ccccc32)c(OC)c1 | 96
15 | CCn1cnc2c(Nc3cccc(Cl)c3)nc(N[C@@H]3CCCC[C@@H]3N)nc21 | 93
16 | COC(=O)[C@@]1(O)C[C@H]2O[C@]1(C)n1c3ccccc3c3c4c(c5c6ccccc6n2c5c31)C(=O)NC4 | 21
17 | O=C1NC(=O)c2c1c1c3ccccc3n3c1c1c2c2ccccc2n1C1CCC3O1 | 94
18 | O=C1Nc2ccc3ncsc3c2/C1=C/c1c[nH]cn1 | 88
19 | C[S+]([O-])c1ccc(-c2nc(-c3ccc(F)cc3)c(-c3ccncc3)[nH]2)cc1 (stereo not drawn) | 117
20 | O=[N+]([O-])/C=C/c1ccc2c(c1)OCO2 | 95
21 | O=C1c2ccccc2-c2nc3nnnn3nc21 | 103
22 | CC(C)(C)c1cc(C=C(C#N)C#N)cc(Br)c1O | 108
23 | COc1cc2ncnc(Nc3ccc(OCc4ccccc4)cc3)c2cc1OC | 108
24 | O=c1[nH]c2ccccc2n1C1CCN(Cc2ccc(-c3nc4cc5[nH]cnc5cc4nc3-c3ccccc3)cc2)CC1 | 96
25 | CCc1nc(-c2ccc(OC)cc2)[nH]c1-c1ccncc1 | 105

target: Proto-oncogene tyrosine-protein kinase ROS (Homo sapiens) (UniProt P08922); conditions: at 10 µM

Row | SMILES | residual activity [%]
26 | COc1cc(OC)c(/C=C2\C(=O)Nc3ccccc32)c(OC)c1 | 63
27 | CCn1cnc2c(Nc3cccc(Cl)c3)nc(N[C@@H]3CCCC[C@@H]3N)nc21 | 84
28 | COC(=O)[C@@]1(O)C[C@H]2O[C@]1(C)n1c3ccccc3c3c4c(c5c6ccccc6n2c5c31)C(=O)NC4 | 3
29 | O=C1NC(=O)c2c1c1c3ccccc3n3c1c1c2c2ccccc2n1C1CCC3O1 | 81
30 | O=C1Nc2ccc3ncsc3c2/C1=C/c1c[nH]cn1 | 87
31 | C[S+]([O-])c1ccc(-c2nc(-c3ccc(F)cc3)c(-c3ccncc3)[nH]2)cc1 (stereo not drawn) | 110
32 | O=[N+]([O-])/C=C/c1ccc2c(c1)OCO2 | 98
33 | O=C1c2ccccc2-c2nc3nnnn3nc21 | 110
34 | CC(C)(C)c1cc(C=C(C#N)C#N)cc(Br)c1O | 111
35 | COc1cc2ncnc(Nc3ccc(OCc4ccccc4)cc3)c2cc1OC | 101
36 | O=c1[nH]c2ccccc2n1C1CCN(Cc2ccc(-c3nc4cc5[nH]cnc5cc4nc3-c3ccccc3)cc2)CC1 | 93
37 | CC(C)[C@H](CO)Nc1nc(Nc2cccc(Cl)c2)c2ncn(C(C)C)c2n1 | 96
38 | CCc1nc(-c2ccc(OC)cc2)[nH]c1-c1ccncc1 | 101

Reference: ChEMBL document CHEMBL2218924, “A broad activity screen in support of a chemogenomic map for kinase signalling research and drug discovery” (Biochem J, 2013)
